# Results: PubChem BioAssay AID504707 (The Scripps Research Institute Molecular Screening Center, 2011)
# The whole screen tested about 340,000 compounds, of which about 280 (0.082%) were called active.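 How the source made its calls: active means percent activation above the mean of all tested compounds plus 3 SD (cut at about 19% in these data); inactive means the rest.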 Shown is part of a subset that was picked to be rich in actives.
# Molecular target: cAMP-dependent protein kinase type I-alpha regulatory subunit (Bos taurus) + cAMP-dependent protein kinase catalytic subunit beta (Mus musculus) (UniProt P00514+P68181)
# Assay: activators of PKA-R1A holoenzyme, primary screen, biochemical, fluorescence polarization, Cy5-IP20, bovine R1A, mouse PKAc (AID 504707);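 further: higher means more PKAc released from R1A so a rise in polarization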
# Conditions: PKA-R1A dissociation, at 11.4 µM, stronger effect = higher value, scaled: DMSO 0%, 113 µM cGMP 100%
row,Compound,activation
1,CC(C)N(C(=O)CSc1nnc(NC2CC2)s1)c1ccccc1,-3.79% (inactive)
2,O=S(=O)(c1ccc(Cl)s1)N1CCC2(CC1)OCCO2,-0.53% (inactive)
3,CCOc1ccc(NC(=O)CN(C)C(=O)Cn2c(=O)cnc3ccccc32)cc1OCC,-7.12% (inactive)
4,CCc1nnc(NC(=O)c2ccco2)s1,-1.79% (inactive)
5,CC1=C(C(=O)Nc2cccc(C(=O)NCC(C)c3ccccc3)c2)SCCO1 (stereo unspecified),9.58% (inactive)
6,COc1ccc(Cl)cc1NC(=O)CN(C)C(=O)c1cn(-c2ccccc2)nc1-c1cccs1,-7.71% (inactive)
7,O=C(OCc1ccccc1)N1CCC2CC1c1ccc(-c3ccc4c(c3)OCO4)cc12 (stereo unspecified),-1.02% (inactive)
8,CCN1CCN(CCNC(=O)c2ccc3c(c2)NC(=O)/C(=C\c2cccc(Cl)c2)S3)CC1,-8.75% (inactive)
9,Cc1cccc(N(CC(=O)N2CCCC2)S(C)(=O)=O)c1C,-6.73% (inactive)
10,Cc1ccc(S(=O)(=O)/N=C2\C=C(NS(=O)(=O)c3ccc(C)cc3)C(=O)c3ccccc32)cc1,-6.85% (inactive)
11,CCCC(=O)Nc1ncnc2c1ncn2[C@@H]1O[C@@H]2OP(=O)(O)OC[C@H]2[C@H]1OC(=O)CCC,49.2% (active)
12,CC1=C(C(=O)N2CCOCC2)CC(CC(=O)NCc2cccc3ccccc23)C(=O)N1CCC1=CCCCC1 (stereo unspecified),-16.2% (inactive)
13,COCC(=O)N(C)C[C@H]1Oc2cc(Br)ccc2S(=O)(=O)N([C@H](C)CO)C[C@H]1C,-4.65% (inactive)
14,Cc1ccc(C(=O)OCC(=O)N2CC(C)CC(C)C2)cc1S(=O)(=O)N1CCCCC1 (stereo unspecified),2.86% (inactive)
15,CC1CCN(C(=O)CSc2nnc(-c3ccco3)n2N)CC1,-3.33% (inactive)
16,CCCCCCNC(=O)O[C@]12C[C@@H](C(=O)OC)[C@@H](C(=O)OC)C[C@@]1(O)CN(S(=O)(=O)c1ccc(C)cc1)C2,-13.7% (inactive)
17,CCOc1ccc(C2NC(=S)NC3=C2CCc2ccccc23)cc1 (stereo unspecified),-2.38% (inactive)
18,O=C(CCCN1C(=O)C(c2ccccc2)Oc2cccnc21)Nc1ccccc1Br (stereo unspecified),-1.04% (inactive)
19,CCOC(=O)C1CCCN(S(=O)(=O)c2ccc3c(c2)C(C)(C)C(=O)N3C)C1 (stereo unspecified),-3.23% (inactive)
20,Cc1csc(SCC(=O)Nc2ccc(C)c(S(=O)(=O)N(C)C)c2)n1,-1.19% (inactive)
21,COc1ccc(NC(=O)c2cc(=O)[nH]c3ccccc23)cc1S(=O)(=O)N1CCOCC1,3.45% (inactive)
